One experiment concerns the target Albumin (Bos taurus) (UniProt P02769). Put plainly: compounds binding labelled BSA control protein – biochemical, small-molecule microarray, Alexa647 label, 635/667 nm fluorescence, artefact control for SMM control protein annotation, profiling panel (AID 1118).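 Also: score merges 667 nm emission intensity and signal-to-noise per printed compound spot.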 The settings on record: BSA-A647 binding, fluorescence 635 nm, higher = more signal.
A short description of experiment [1]: probe aXIP binding to arrayed compounds – biochemical, NeuroSMM set, 635/667 nm fluorescence, primary screen (AID 1119).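 Also: probe is the protein aXip251-270 applied at 1 µg/mL to compound-printed slides; binding of probe to printed compounds measured as 667 nm fluorescence plus signal to noise.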 To be noted: small-molecule microarray, higher = more signal, called active from +8 up or from −8 down.
Experiment [2] in a line: probe aNOTCH3 binding on compound microarray – biochemical, small-molecule microarray, 635/667 nm fluorescence, primary screen (AID 1120).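 Also: probe is a biotin-tagged antibody raised against NOTCH3 rather than NOTCH3 protein; score merges spot fluorescence near 667 nm with spot signal to noise.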 To be noted: higher = more signal.
The nature of experiment [3]: probe aNOTCH2 binding on compound microarray – biochemical, small-molecule microarray, 635/667 nm fluorescence, primary screen (AID 1121).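 Also: score merges feature fluorescence read at 667 nm with its signal to noise.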 The settings on record: higher = more signal.
The target of experiment [4] is Carbonic anhydrase 2 (Homo sapiens) (UniProt P00918). Put plainly: compounds binding carbonic anhydrase 2 – biochemical, small-molecule microarray, Alexa647-labelled CAII, profiling panel (AID 1122). The settings on record: CAII-A647 binding fluorescence, higher = more signal.
The nature of experiment [5]: COS7 lysate on small-molecule microarray, probe aHis, 635 nm (AID 1123).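 Also: z-score combines 667nm fluorescence intensity with signal-to-noise per printed compound spot.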 The settings on record: COS7 cell lysate, fluorescence, higher = more signal.
Experiment [6] in a line: probe aLAP1 signal on lysate-treated microarray – cell lysate, small-molecule microarray, COS7 lysate, primary screen (AID 1124).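 Also: lysate comes from COS7 cells expressing LAP1 and is applied at 0.3 µg/mL; score merges spot fluorescence near 667 nm with signal-to-noise over triplicate slides.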 To be noted: probe aLAP1, fluorescence, higher = more signal.
For another experiment, the system named is Sam68 (KHDRBS1). Description: compounds binding KHDRBS1 protein – biochemical, small-molecule microarray, 635 nm fluorescence, primary screen (AID 1125).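 Also: score merges 667 nm channel intensity with signal to noise over triplicate slides.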 The settings on record: higher = more signal.
The test system of experiment [7] is Chordin-like protein 2 (CHRDL2). Description: compounds binding chordin-like 2 – biochemical, small-molecule microarray, 635 nm fluorescence, primary screen (AID 1126).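 Also: printed compound slides probed with Chrdl2 protein at 4 µg/mL for 1 h at 4 C; score merges 667 nm emission intensity with signal to noise over three replicate slides.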 To be noted: fluorescence 635 nm, higher = more signal.
Experiment [8] deals with Concanavalin-A (Canavalia ensiformis) (UniProt P02866). Put plainly: compounds binding concanavalin A lectin – biochemical, small-molecule microarray, Alexa647 label, 635 nm, artefact control for SMM control protein annotation, primary screen (AID 1127).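 Also: z combines 667 nm emission intensity with signal-to-noise across three replicate slides.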 The settings on record: ConA-A647 binding fluorescence, higher = more signal.
Chain of Concanavalin-A (Canavalia ensiformis) (P02866 whole entry, looked up): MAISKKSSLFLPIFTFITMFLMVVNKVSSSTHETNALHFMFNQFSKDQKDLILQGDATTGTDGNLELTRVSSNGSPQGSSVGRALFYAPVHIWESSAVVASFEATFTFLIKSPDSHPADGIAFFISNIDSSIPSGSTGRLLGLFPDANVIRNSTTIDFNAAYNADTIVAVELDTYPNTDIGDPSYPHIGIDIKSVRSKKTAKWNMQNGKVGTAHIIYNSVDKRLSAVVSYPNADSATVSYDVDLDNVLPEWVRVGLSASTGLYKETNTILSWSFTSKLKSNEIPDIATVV
A short description of experiment [9]: compounds binding Alexa647 anti-His antibody – biochemical, small-molecule microarray, 635 nm fluorescence, artefact control for SMM control protein annotation, primary screen (AID 1128).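 Also: score merges feature fluorescence with signal-to-noise for each printed compound spot.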 The settings on record: higher = more signal.
Experiment [10] relates to Human papillomavirus type 1a E7 protein (residues 1-88). Description: HPV1a E7 small-molecule binders, primary screen, biochemical, small-molecule microarray, residues 1-88, 635 nm (AID 1129). To be noted: small-molecule microarray binding, fluorescence 635 nm; higher = more signal.
In experiment [11] the target is Focal adhesion kinase 1 (Homo sapiens) (UniProt Q05397). Put plainly: PTK2 protein binding on printed compound slides – biochemical, small-molecule microarray, 635/667 nm fluorescence, BSA, DTT, primary screen (AID 1130).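 Also: composite of spot emission at 667 nm and signal to noise over triplicate slides.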 The settings on record: 635 nm fluorescence, higher = more signal.
Chain of Focal adhesion kinase 1 (Homo sapiens) (Q05397 whole entry, looked up): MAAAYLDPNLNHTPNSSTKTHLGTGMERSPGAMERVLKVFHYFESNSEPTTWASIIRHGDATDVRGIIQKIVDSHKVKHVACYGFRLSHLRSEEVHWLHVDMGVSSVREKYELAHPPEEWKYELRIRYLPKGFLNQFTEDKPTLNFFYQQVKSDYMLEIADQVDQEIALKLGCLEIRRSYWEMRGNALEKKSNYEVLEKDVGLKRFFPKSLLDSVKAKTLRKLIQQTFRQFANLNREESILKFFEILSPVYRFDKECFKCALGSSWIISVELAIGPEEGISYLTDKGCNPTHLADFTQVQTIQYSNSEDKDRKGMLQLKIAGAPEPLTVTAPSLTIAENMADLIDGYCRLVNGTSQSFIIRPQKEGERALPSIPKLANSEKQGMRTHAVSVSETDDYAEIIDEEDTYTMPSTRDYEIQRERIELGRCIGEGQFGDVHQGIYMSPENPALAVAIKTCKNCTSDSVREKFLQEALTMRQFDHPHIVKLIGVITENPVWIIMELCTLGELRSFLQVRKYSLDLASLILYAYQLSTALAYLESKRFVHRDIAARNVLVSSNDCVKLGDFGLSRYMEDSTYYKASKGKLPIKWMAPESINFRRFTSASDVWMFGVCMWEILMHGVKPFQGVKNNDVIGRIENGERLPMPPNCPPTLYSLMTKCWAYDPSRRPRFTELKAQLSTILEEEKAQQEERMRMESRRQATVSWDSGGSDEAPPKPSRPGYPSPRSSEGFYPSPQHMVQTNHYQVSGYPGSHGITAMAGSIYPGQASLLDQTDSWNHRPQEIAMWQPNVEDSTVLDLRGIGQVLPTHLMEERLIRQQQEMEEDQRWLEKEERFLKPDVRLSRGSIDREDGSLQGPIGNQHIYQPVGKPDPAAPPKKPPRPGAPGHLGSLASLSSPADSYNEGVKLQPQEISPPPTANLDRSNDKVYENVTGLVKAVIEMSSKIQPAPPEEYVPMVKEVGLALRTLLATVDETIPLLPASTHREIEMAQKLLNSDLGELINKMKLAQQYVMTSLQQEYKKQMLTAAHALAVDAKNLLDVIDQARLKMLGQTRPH
The subject of experiment [12] is Fibrinogen (Alexa647-labelled). Put plainly: Alexa647-fibrinogen binding to printed small molecules – biochemical, small-molecule microarray, 635/667 nm fluorescence, artefact control for SMM control-protein annotation, profiling panel (AID 1131).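 Also: z-score merges 667 nm fluorescence with per-spot signal-to-noise over triplicate slides.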 To be noted: fibrinogen-A647 binding fluorescence, higher = more signal.
Experiment [13] deals with Follistatin (Homo sapiens) (UniProt P19883). Description: FST protein binding to printed compounds – biochemical, small-molecule microarray, 635/667 nm fluorescence, primary screen (AID 1132). To be noted: 635 nm fluorescence, higher = more signal.
Chain of Follistatin (Homo sapiens) (P19883 whole entry, looked up): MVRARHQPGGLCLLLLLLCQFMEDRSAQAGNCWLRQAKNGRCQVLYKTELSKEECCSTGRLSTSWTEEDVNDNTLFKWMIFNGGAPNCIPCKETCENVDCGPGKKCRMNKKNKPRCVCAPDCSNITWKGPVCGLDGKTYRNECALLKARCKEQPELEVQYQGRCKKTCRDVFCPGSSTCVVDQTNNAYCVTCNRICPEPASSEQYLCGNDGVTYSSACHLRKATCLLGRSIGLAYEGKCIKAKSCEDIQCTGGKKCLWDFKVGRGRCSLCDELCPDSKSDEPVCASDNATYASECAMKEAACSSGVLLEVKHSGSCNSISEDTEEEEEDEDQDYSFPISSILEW
Experiment [14] concerns the target Fibroblast growth factor 2 (Homo sapiens) (UniProt P09038). Put plainly: basic fibroblast growth factor binding to printed compounds – biochemical, small-molecule microarray, 635/667 nm fluorescence, primary screen (AID 1133). The settings on record: FGF2, fluorescence 635/667, higher = more signal.
A short description of experiment [15]: JC-1 mitochondrial potential readout, lung cancer cells – cell-based, A549, JC-1 fluorescence, basal, 24 h, 100 nL, profiling panel (AID 1138).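 Also: A549 lung adenocarcinoma cells under basal conditions with no added stimulus; test concentration not given here.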 To be noted: higher = more signal.
A further experiment relates to Lefty1. Put plainly: Lefty1 protein binding to printed compounds – biochemical, small-molecule microarray, 635/667 nm fluorescence, primary screen (AID 1139). To be noted: fluorescence 635/667, higher = more signal.
Experiment [16] concerns wheat germ agglutinin (Triticum aestivum), Alexa647-labelled. Put plainly: Alexa647-WGA lectin binding to printed small molecules – biochemical, small-molecule microarray, 635/667 nm fluorescence, artefact control for SMM control-protein annotation, profiling panel (AID 1140).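 Also: score merges 667 nm feature emission with signal to noise over triplicate slides.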 To be noted: WGA-A647 binding, 635 nm fluorescence, higher = more signal.
In experiment [17] the target is Luciferin 4-monooxygenase (Photinus pyralis) (UniProt P08659). Put plainly: inhibition of purified Photinus pyralis luciferase – biochemical, luminescence, purified enzyme, 2006 set, primary screen (AID 1141).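 Also: cell-free assay with purified firefly luciferase at 100 ng per well in PBS; test concentration not given here.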 The settings on record: purified firefly luciferase, SteadyGlo luminescence, 30 min; higher = more signal, called active from +8 up or from −8 down.
Chain of Luciferin 4-monooxygenase (Photinus pyralis) (P08659 whole entry, looked up): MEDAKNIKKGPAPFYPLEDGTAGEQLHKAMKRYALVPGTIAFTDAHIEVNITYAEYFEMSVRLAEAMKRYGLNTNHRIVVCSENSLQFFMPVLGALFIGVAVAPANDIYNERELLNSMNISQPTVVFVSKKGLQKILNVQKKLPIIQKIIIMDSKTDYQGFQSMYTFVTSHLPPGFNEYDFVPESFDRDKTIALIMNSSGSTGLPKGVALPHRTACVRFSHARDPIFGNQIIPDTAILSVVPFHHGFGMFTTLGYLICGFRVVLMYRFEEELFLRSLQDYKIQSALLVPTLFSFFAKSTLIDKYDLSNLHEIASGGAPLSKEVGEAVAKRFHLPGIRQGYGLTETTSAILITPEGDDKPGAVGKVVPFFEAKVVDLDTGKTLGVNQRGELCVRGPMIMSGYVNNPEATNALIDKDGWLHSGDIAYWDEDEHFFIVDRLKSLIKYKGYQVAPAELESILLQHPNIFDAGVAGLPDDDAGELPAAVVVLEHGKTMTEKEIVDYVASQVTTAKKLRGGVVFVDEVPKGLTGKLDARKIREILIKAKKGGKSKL

Activity calls are given as the source filed them.

Chain of Albumin (Bos taurus) (P02769 whole entry, looked up): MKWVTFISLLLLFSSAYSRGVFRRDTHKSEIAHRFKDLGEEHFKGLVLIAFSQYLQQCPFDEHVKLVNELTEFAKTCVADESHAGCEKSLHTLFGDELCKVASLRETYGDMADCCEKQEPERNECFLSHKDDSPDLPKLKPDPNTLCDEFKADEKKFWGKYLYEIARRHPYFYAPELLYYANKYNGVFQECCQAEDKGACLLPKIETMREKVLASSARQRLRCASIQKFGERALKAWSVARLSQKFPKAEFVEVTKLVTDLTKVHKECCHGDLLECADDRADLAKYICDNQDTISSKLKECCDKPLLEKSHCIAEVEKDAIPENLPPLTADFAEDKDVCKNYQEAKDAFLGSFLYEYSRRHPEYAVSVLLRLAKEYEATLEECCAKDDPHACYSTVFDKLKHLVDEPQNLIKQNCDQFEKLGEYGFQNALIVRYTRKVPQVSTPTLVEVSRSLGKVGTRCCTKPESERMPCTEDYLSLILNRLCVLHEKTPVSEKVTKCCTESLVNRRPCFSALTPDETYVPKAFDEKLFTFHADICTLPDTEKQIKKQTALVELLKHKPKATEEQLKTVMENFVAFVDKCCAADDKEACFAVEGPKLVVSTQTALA
Chain of Fibroblast growth factor 2 (Homo sapiens) (P09038 whole entry, looked up): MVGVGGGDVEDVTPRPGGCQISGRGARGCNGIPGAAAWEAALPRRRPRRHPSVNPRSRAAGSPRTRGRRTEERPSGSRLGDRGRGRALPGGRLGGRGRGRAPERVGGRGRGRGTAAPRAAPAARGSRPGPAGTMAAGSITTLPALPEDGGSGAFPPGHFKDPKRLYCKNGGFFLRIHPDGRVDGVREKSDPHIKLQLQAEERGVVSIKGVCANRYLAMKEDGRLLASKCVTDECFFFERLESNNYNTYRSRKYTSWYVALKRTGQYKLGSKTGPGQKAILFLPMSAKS

Take `COc1ccc(C(O)C2C=CC3C(=O)N(c4ccccc4)C(=O)C3N2Nc2ccc([N+](=O)[O-])cc2)cc1` (stereo not given): the composite z-score in the experiment with Albumin (Bos taurus) was 0.968; in experiment [2] it was 0.84; in [3], 0.495; in experiment [4], 0.637; in experiment [5], 2.86; in experiment [6], 0.64. In addition, the composite z-score with Sam68 (KHDRBS1) is 1.31; in experiment [7], -0.936; in experiment [8], 0.989; in [9] it was 2.11; in [10], 1.24; in [11] it was 0.961. Also, the composite z-score in experiment [12] is 1.01; in experiment [13], 0.848; in experiment [14], -0.246; with Lefty1 it was -0.344; in experiment [16], 1.14. The composite Z-score in experiment [1] was 1.19 (inactive). The z-score in experiment [15] was 0.103; in [17], 0.732 (inactive).

Take `O=C1C=C(c2ccccc2)C(=O)c2ccc([C@H]3Oc4ccccc4S(=O)(=O)N4CCC[C@@H]34)cc21`: the composite z-score was -0.878 with Albumin (Bos taurus); -0.185 in [2]; -0.161 in [3]; -0.48 in [4]; -0.811 in [5]; -0.534 in [6]. The composite z-score in the experiment with Sam68 (KHDRBS1) was -1.05; in [7], 0.594; in experiment [8], -0.388; in experiment [9] it was -0.398; in experiment [10], -0.315; in experiment [11], -0.29. In addition, the composite z-score in experiment [12] is -0.506; in [13] it was 0.428; in [14], -0.0096; in the experiment with Lefty1 it was 0.203; in experiment [16], -0.0704. In addition, in [1], the composite Z-score was 0.159 (inactive). Moreover, the z-score in experiment [15] is -1.69; in experiment [17], -2.04 (inactive).

Regarding `C=C(COC)/C(=C/C[C@H](OC(=O)c1ccncc1)c1ccccc1OCCO)c1cnc2ccccc2c1`, the composite z-score in the experiment with Albumin (Bos taurus) is 0.609; in [2], 0.0964; in experiment [3] it was -0.102; in experiment [4], 0.881; in [5], 2.07; in [6] it was 0.118. Also, the composite z-score was 1.29 in the experiment with Sam68 (KHDRBS1); 0.951 in experiment [7]; 1.03 in [8]; 0.717 in experiment [9]; 1.23 in experiment [10]; 0.241 in experiment [11]. Further, the composite z-score in experiment [12] is 1.01; in [13], 1.4; in [14] it was 1.35; with Lefty1, 1.5; in [16], 1.04. Besides, in experiment [1], the composite Z-score was 0.431 (inactive). Besides, the values for the z-score in experiment [15] and in experiment [17] were 0.662 and -0.212 (inactive), respectively.

As for `O=C1OCCC/C=C\[C@H]2OC34C=CCN(CCN5CCOCC5)C(=O)[C@H]3N(CCCCCCO)C(=O)[C@@H]4C12` (stereo not given in full), the composite z-score was 0.719 with Albumin (Bos taurus); -0.0947 in experiment [2]; -0.144 in [3]; 0.867 in [4]; 0.817 in [5]; 1.57 in [6]. In addition, the composite z-score in the experiment with Sam68 (KHDRBS1) is 0.184; in [7], -0.394; in [8], -0.324; in experiment [9], 3.45; in experiment [10], 0.167; in experiment [11], -0.447. The composite z-score in experiment [12] was -0.613; in experiment [13], -0.318; in experiment [14], -0.25; with Lefty1, 0.337; in [16] it was 0.33. Besides, the composite Z-score in experiment [1] is 1.02 (inactive). In addition, the z-score in experiment [15] was 1.13; in experiment [17], -1.05 (inactive).

As for `COC(=O)C(CC#Cc1ccc2c(c1)[C@]1(C(=O)N2)[C@H](c2ccccc2OCCO)N2[C@H](c3ccccc3)[C@H](c3ccccc3)OC(=O)[C@H]2[C@@H]1C(=O)NC[C@H](O)c1ccccc1)C(=O)OC`, the composite z-score with Albumin (Bos taurus) is 0.42; in experiment [2], -0.19; in experiment [3] it was 0.0537; in experiment [4], 0.544; in [5] it was 1.83; in experiment [6], 0.445. Moreover, the composite z-score came to 0.947 with Sam68 (KHDRBS1); 0.285 in experiment [7]; 1.12 in [8]; 1.42 in experiment [9]; 1.23 in [10]; 3.08 in experiment [11]. Also, the composite z-score amounted to 0.427 in experiment [12]; 0.597 in experiment [13]; 1.06 in experiment [14]; 0.697 with Lefty1; 1.14 in [16]. The composite Z-score in experiment [1] is 0.231 (inactive). The z-score in [15] was -0.789; in experiment [17] it was -0.832 (inactive).

In the case of `C=CC1c2cc(O)c(OC)cc2CCN1Cc1cc2c(cc1Br)OCO2` (stereo not given), the composite z-score was -0.956 in the experiment with Albumin (Bos taurus); -0.0152 in experiment [2]; -0.0891 in experiment [3]; 0.823 in [4]; 1.99 in experiment [5]; 1.25 in experiment [6]. The composite z-score with Sam68 (KHDRBS1) was 0.342; in [7], 0.775; in experiment [8], 0.142; in experiment [9], 0.976; in experiment [10] it was -1.38; in experiment [11] it was -0.0181. In addition, the composite z-score was -0.851 in experiment [12]; 1.27 in experiment [13]; -0.0941 in experiment [14]; 0.504 in the experiment with Lefty1; -0.623 in experiment [16]. Besides, the composite Z-score in experiment [1] is 0.577 (inactive). Besides, the z-score is -1.54 in experiment [15] and 0.0715 (inactive) in experiment [17].

Values taken from PubChem BioAssay.
